Screens (PubChem)
CYP2C9 activ: human CYP2C9 activators, primary screen, biochemical, luminescence. Cytochrome P450 2C9 (Homo sapiens), P11712. recombinant CYP2C9, luciferin-H conversion; stronger effect = higher value; factor 1 = untreated enzyme, 0 = blocked. activation factor at 5 µM. hit rate 1.4% among 96,000;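 active means activation factor of 2 or more for CYP2C9 at a 5 µM dose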
CYP2C19 activ: human CYP2C19 activators, primary screen, biochemical, luminescence; Cytochrome P450 2C19 (Homo sapiens), P33261; recombinant CYP2C19, luciferin-H EGE luminescence; stronger effect = higher value; 0 = fully inhibited enzyme, 1 = untreated enzyme; activation factor at 5 µM; 96,000 tested, under 10 active; AID 1025, 2008;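 active means activation factor of at least 2 at 5 µM in the primary screen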
CYP2C19 inh: blockers of cytochrome P450 2C19 activity – biochemical, luminescence, ADME assay, primary screen; P33261; inhibition, % at 5 µM; CYP2C19 Supersomes, luciferin-H EGE luminescence, 30 min; hit rate 21% among 96,000;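 active means CYP2C19 inhibition above a set limit at 5 µM in the primary screen, cut at about 50% in these data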
CYP2C9 inh: blockers of cytochrome P450 2C9 activity – biochemical, luminescence, ADME assay, primary screen; P11712; CYP2C9 Supersomes, luciferin-H conversion; inhibition, % at 5 µM; hit rate 20% among 96,000; AID 777, 2007;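 active means blocking of liver enzyme CYP2C9 beyond about 50% at 5 µM, limit read from the data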
CD11b adhes inh: inhibitors of CD11b/CD18 adhesion to fibrinogen, primary screen, K562 cells, luminescence. Integrin beta-2 (Homo sapiens) + Integrin alpha-M (Homo sapiens), P05107+P11215. ATPlite luminescence; Mn2+ added to activate the integrin. inhibition, % at 10 µM. hit rate 0.54% among 93,000;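 active means primary inhibition of 50% or more at 10 µM, then 40% or more on retest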
Target sequence (P05107 whole entry, looked up, other chains not shown): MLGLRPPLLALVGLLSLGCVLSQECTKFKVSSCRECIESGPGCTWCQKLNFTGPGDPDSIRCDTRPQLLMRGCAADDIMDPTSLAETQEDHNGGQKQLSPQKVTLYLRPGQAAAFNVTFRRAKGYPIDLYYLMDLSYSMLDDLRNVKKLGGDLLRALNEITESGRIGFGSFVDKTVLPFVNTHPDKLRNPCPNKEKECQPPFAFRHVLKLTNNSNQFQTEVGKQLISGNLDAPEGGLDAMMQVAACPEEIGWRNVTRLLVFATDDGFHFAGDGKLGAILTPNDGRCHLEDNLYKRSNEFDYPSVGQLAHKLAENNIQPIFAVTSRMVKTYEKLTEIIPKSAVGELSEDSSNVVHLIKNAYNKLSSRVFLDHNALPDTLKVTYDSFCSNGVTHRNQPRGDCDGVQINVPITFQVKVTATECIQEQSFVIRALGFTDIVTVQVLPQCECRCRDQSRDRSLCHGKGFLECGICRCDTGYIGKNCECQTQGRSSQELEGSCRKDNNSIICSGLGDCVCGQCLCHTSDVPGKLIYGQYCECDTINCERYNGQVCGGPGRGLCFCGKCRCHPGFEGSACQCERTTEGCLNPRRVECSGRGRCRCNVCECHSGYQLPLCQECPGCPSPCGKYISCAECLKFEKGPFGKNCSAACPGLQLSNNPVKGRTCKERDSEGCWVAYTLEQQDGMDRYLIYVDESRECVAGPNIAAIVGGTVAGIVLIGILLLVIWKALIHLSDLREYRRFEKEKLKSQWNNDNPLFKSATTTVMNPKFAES
Mac1 fbg enh: enhancers of CD11b/CD18 adhesion to fibrinogen, primary screen, K562 cells, luminescence; activation, % at 10 µM; Integrin beta-2 (Homo sapiens) + Integrin alpha-M (Homo sapiens), P05107+P11215; hit rate 0.07% among 93,000; ATPlite luminescence;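 active means 10 µM primary screen giving 50% or more activity, confirmed by 40% or more on retest at that dose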
Hits are given with their value; . = inactive; / = no result given. An excerpt weighted towards active compounds, which were near 28% of everything screened.

SMILES	CYP2C9 activ	CYP2C19 activ	CYP2C19 inh	CYP2C9 inh	CD11b adhes inh	Mac1 fbg enh
CC1(C)c2ssc(=S)c2-c2ccccc2N1C(=O)CSC1=NCCS1	.	.	52	.	/	/
COc1ccc(C(=O)Nc2cc(C(F)(F)F)ccc2-n2cncn2)cc1	.	.	.	.	.	.
O=C(Nc1nn[nH]n1)C12CC3CC(CC(C3)C1)C2	.	.	.	.	.	.
O=C(CSc1nnc(-c2ccccc2Br)o1)Nc1cccc2ccccc12	.	.	.	.	.	.
COc1ccc2[nH]c3c(N4CCN(Cc5ccc6c(c5)OCO6)CC4)ncnc3c2c1	.	.	58	82	.	.
CCOC(=O)N1CCN(C(=O)C2CCN(S(=O)(=O)c3ccc(C)cc3)CC2)CC1	.	.	.	.	.	.
CCOC(=O)CCCNC(=O)COc1ccccc1C#N	.	.	.	.	.	.
Cc1cc(C(=O)c2cnc(/N=C/N(C)C)s2)cc(C)c1O	2	.	.	.	/	/
CCN1C(=O)c2cccc3c(NS(=O)(=O)c4ccc(NC(C)=O)cc4)ccc1c23	.	.	99	86	.	.
O=C(Cc1ccc(Cl)cc1)Nc1cccc(-c2nnc(-c3ccco3)o2)c1	.	.	80	78	/	/
CCSc1ccccc1C(=O)N1CCN(Cc2ccc3c(c2)OCO3)CC1	.	.	.	.	.	.
CC(=O)c1c(C)nc(-c2ccc(Cl)cc2)nc1N=CN(C)C	.	.	.	51.4	.	.
CCC1(C)Cc2c(sc3nc4n(c(=O)c23)CCS4)CO1 (centres undefined)	.	.	64	51	.	.
Cc1ccc(-c2nc3cc(C)ccc3o2)cc1	.	.	59	.	.	.
O=C(N/N=C/c1cccc(Oc2ccc([N+](=O)[O-])cc2[N+](=O)[O-])c1)c1cncc(Br)c1	/	/	/	/	.	.
CC(C)N1C2OC(C3OC4C(O3)N(C(C)C)S(=O)(=O)N4C(C)C)OC2N(C(C)C)S1(=O)=O (centres undefined)	.	.	.	.	.	.
COc1ccc(NC(=O)C2CC(=O)OC23CCOC(C)(C)C3)cc1 (centres undefined)	.	.	57	.	.	.
CCNC(=O)CSc1nc2cc(OC)c(OC)cc2c(=O)n1CCC1=CCCCC1	.	.	51.6	52.3	.	.
Cc1cccc(OCC2=N/C(=C\N(C)C)C(=O)O2)c1	.	.	67.3	.	.	.
c1ccc(N2CCN(Cc3cn4cccnc4n3)CC2)cc1	.	.	.	.	.	.
O=C1/C(=C\c2cccnc2)CCc2ccccc21	.	.	75	.	.	.
O=c1ccc(Oc2nc(N3CCCCC3)nc(N3CCCCC3)n2)n[nH]1	.	.	.	.	.	.
O=C(c1nc(-c2ccccc2)n(-c2ccccc2)n1)N1CCN(S(=O)(=O)c2ccccc2)CC1	.	.	.	66	.	.
CS(=O)(=O)N(CC(=O)NCCSc1ccc(Cl)cc1)c1ccc2c(c1)OCO2	.	.	69	62	.	.
CCc1ccc(OCC(=O)Nc2cc(S(=O)(=O)CC)ccc2O)cc1	.	.	.	79	.	.
SMILES	CYP2C9 activ	CYP2C19 activ	CYP2C19 inh	CYP2C9 inh	CD11b adhes inh	Mac1 fbg enh
Cc1nc(-c2cccc(NS(=O)(=O)c3ccccc3)c2)cs1	.	.	97.3	77.3	.	.
CC(C)C(C)(C#N)NC(=O)CSc1nnc(-c2ccccc2)o1 (centres undefined)	.	.	67.8	.	.	.
O=S(CCc1ccncc1)Cc1ccccc1 (centres undefined)	.	.	85	53	.	.
CCOC(=O)C1=C(c2ccccc2)NC(=O)NC1c1ccc(OCC#N)c(OC)c1 (centres undefined)	.	.	.	.	.	.
CCOC(=O)N1CCC(c2nc3ccccc3[nH]2)CC1	.	.	.	.	.	.
Cc1ccc(OCC(=O)Nc2ccc(F)cc2)cc1	.	.	57	.	.	.
CCOC(=O)CSc1nnc(NC(=O)c2cccc([N+](=O)[O-])c2)s1	/	/	/	/	.	.
Cc1ccc(-c2ccc(/C=N/NC(=S)Nc3ccccc3)o2)cc1[N+](=O)[O-]	.	.	65	53	/	/
Nc1cc(Cl)ccc1C(=O)OCC(=O)NC1CCS(=O)(=O)C1 (centres undefined)	.	.	.	.	/	/
Cn1c(=O)c2c(nc(SCCOc3ccc4ccc(=O)oc4c3)n2C)n(C)c1=O	.	.	.	.	.	.
O=c1[nH]cnc2scc(-c3ccc(-c4ccccc4)cc3)c12	.	.	.	.	.	.
NC(=O)c1cccc(S(=O)(=O)N2CCCCC2)c1	.	.	.	.	.	.
COc1ccc2[nH]c(=O)c(CN(CCc3ccccc3)Cc3nnnn3CC3CCCO3)cc2c1 (centres undefined)	.	.	68	.	.	.
CCc1ccc2c(c1)cc(CN(C(=S)Nc1cccc(C)c1)C1CC1)c1nnnn12	.	.	.	67.6	/	/
COc1ccccc1N(CC(=O)NC1CCCCC1)C(=O)CCC(=O)Nc1ccccn1	.	.	64.1	60.3	.	.
O=C(Nc1ccn(Cc2c(F)c(F)c(F)c(F)c2F)n1)c1ccc(COc2ccccc2Cl)cc1	.	.	.	70	.	.
CCN1CCN(C(=O)c2cc3sccc3n2CC(=O)c2ccccc2)CC1	.	.	59	.	.	.
CCc1ccc(N2CC(C(=O)Nc3cccnc3)CC2=O)cc1 (centres undefined)	.	.	58.4	74.3	.	.
CCN1CCN(C(=O)c2ccc(CS(=O)(=O)Cc3ccccc3F)o2)CC1	.	.	.	.	.	.
c1nnc(NC2=NCCCCC2)s1	.	.	.	.	.	.
Cc1nc2ccccn2c1C(=O)N=Nc1c(O)n(CCC(C)C)c2ccccc12	/	/	/	/	.	.
CCN1CCN(c2nc3c(c(=O)[nH]c(=O)n3C)n2CCCSc2ncccn2)CC1	.	.	.	.	.	.
CC(=O)c1ccc(Nc2ncnc3c2oc2ccccc23)cc1	.	.	.	.	.	.
COc1cc(NC(=O)CSc2nc(C)cs2)cc(OC)c1	.	.	95.8	52.5	/	/
Cc1cc(C)nc(-n2nc(C)cc2Nc2ccccc2)n1	.	.	.	.	.	.
O=C1Nc2ccc(Br)cc2C1(O)Cc1ccncc1 (centres undefined)	.	.	55.5	83.3	.	.
CCCc1nn(CCc2ccccn2)c(N)c1CC	.	.	.	.	.	.
CCn1cc(C(=O)O)c(=O)c2cc(Br)ccc21	.	.	.	.	.	.
